# Measurements: the supplement of paper PMC4466140
# Target: AgAbp1
# Assay: SPOT peptide array binding signal intensity (averaged, normalized) (arbitrary units (background-subtracted, floor 0; scale differs between SH3 domains)); higher = stronger binding of the SH3 domain to the peptide
# Outline: (§1)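 Four yeast species supplied the SH3 domains, which were expressed as GST fusions in E. coli BL21(DE3) and purified on glutathione Sepharose. Incubation with cellulose membranes carrying synthetic 15-mer peptides, cysteines exchanged for serines, ran overnight at 4°C at 10 μg/ml in TBS-based blocking buffer. Binding signal is reported as normalized, background-subtracted spot intensity averaged over replicates, in arbitrary units not shared between domains.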
row,Binder,SPOT peptide array binding signal intensity
1,RFKRHRLEFPFNESE,154

# Target: AgBbc1
# Assay: as above
# Outline: as §1
row,Binder,SPOT peptide array binding signal intensity
1,RFKRHRLEFPFNESE,38.5

# Target: AgBem1-D1
# Assay: as above
# Outline: as §1
row,Binder,SPOT peptide array binding signal intensity
1,RFKRHRLEFPFNESE,120

# Target: AgBzz1-D1
# Assay: as above
# Outline: as §1
row,Binder,SPOT peptide array binding signal intensity
1,RFKRHRLEFPFNESE,58

# Target: AgBzz1-D2
# Assay: as above
# Outline: as §1
row,Binder,SPOT peptide array binding signal intensity
1,RFKRHRLEFPFNESE,71

# Target: AgCyk3
# Assay: as above
# Outline: as §1
row,Binder,SPOT peptide array binding signal intensity
1,RFKRHRLEFPFNESE,≤ 0

# Target: AgFus1
# Assay: as above
# Outline: as §1
row,Binder,SPOT peptide array binding signal intensity
1,RFKRHRLEFPFNESE,378

# Target: AgHof1
# Assay: as above
# Outline: as §1
row,Binder,SPOT peptide array binding signal intensity
1,RFKRHRLEFPFNESE,28

# Target: AgHse1
# Assay: as above
# Outline: as §1
row,Binder,SPOT peptide array binding signal intensity
1,RFKRHRLEFPFNESE,929

# Target: AgLsb1
# Assay: as above
# Outline: as §1
row,Binder,SPOT peptide array binding signal intensity
1,RFKRHRLEFPFNESE,1.5

# Target: AgLsb4
# Assay: as above
# Outline: as §1
row,Binder,SPOT peptide array binding signal intensity
1,RFKRHRLEFPFNESE,78

# Target: AgMyo5
# Assay: as above
# Outline: as §1
row,Binder,SPOT peptide array binding signal intensity
1,RFKRHRLEFPFNESE,0.75

# Target: AgNbp2
# Assay: as above
# Outline: as §1
row,Binder,SPOT peptide array binding signal intensity
1,RFKRHRLEFPFNESE,37

# Target: AgRvs167
# Assay: as above
# Outline: as §1
row,Binder,SPOT peptide array binding signal intensity
1,RFKRHRLEFPFNESE,5.33

# Target: AgSho1
# Assay: as above
# Outline: as §1
row,Binder,SPOT peptide array binding signal intensity
1,RFKRHRLEFPFNESE,46

# Target: AgSla1-D1-D2
# Assay: as above
# Outline: as §1
row,Binder,SPOT peptide array binding signal intensity
1,RFKRHRLEFPFNESE,98

# Target: AgSla1-D3
# Assay: as above
# Outline: as §1
row,Binder,SPOT peptide array binding signal intensity
1,RFKRHRLEFPFNESE,8

# Target: CaAbp1-D1
# Assay: as above
# Outline: as §1
row,Binder,SPOT peptide array binding signal intensity
1,RFKRHRLEFPFNESE,759

# Target: CaAbp1-D2
# Assay: as above
# Outline: as §1
row,Binder,SPOT peptide array binding signal intensity
1,RFKRHRLEFPFNESE,598

# Target: CaBbc1
# Assay: as above
# Outline: as §1
row,Binder,SPOT peptide array binding signal intensity
1,RFKRHRLEFPFNESE,107

# Target: CaBem1-D1
# Assay: as above
# Outline: as §1
row,Binder,SPOT peptide array binding signal intensity
1,RFKRHRLEFPFNESE,164

# Target: CaBzz1-D1
# Assay: as above
# Outline: as §1
row,Binder,SPOT peptide array binding signal intensity
1,RFKRHRLEFPFNESE,34.5

# Target: CaBzz1-D2
# Assay: as above
# Outline: as §1
row,Binder,SPOT peptide array binding signal intensity
1,RFKRHRLEFPFNESE,34.8

# Target: CaCyk3
# Assay: as above
# Outline: as §1
row,Binder,SPOT peptide array binding signal intensity
1,RFKRHRLEFPFNESE,3

# Target: CaFus1
# Assay: as above
# Outline: as §1
row,Binder,SPOT peptide array binding signal intensity
1,RFKRHRLEFPFNESE,608

# Target: CaHof1
# Assay: as above
# Outline: as §1
row,Binder,SPOT peptide array binding signal intensity
1,RFKRHRLEFPFNESE,1.5

# Target: CaHse1
# Assay: as above
# Outline: as §1
row,Binder,SPOT peptide array binding signal intensity
1,RFKRHRLEFPFNESE,16

# Target: CaLsb1
# Assay: as above
# Outline: as §1
row,Binder,SPOT peptide array binding signal intensity
1,RFKRHRLEFPFNESE,≤ 0

# Target: CaLsb4
# Assay: as above
# Outline: as §1
row,Binder,SPOT peptide array binding signal intensity
1,RFKRHRLEFPFNESE,31

# Target: CaMyo5
# Assay: as above
# Outline: as §1
row,Binder,SPOT peptide array binding signal intensity
1,RFKRHRLEFPFNESE,13.2

# Target: CaNbp2
# Assay: as above
# Outline: as §1
row,Binder,SPOT peptide array binding signal intensity
1,RFKRHRLEFPFNESE,342

# Target: CaRvs167
# Assay: as above
# Outline: as §1
row,Binder,SPOT peptide array binding signal intensity
1,RFKRHRLEFPFNESE,25.7

# Target: CaRvs167-3
# Assay: as above
# Outline: as §1
row,Binder,SPOT peptide array binding signal intensity
1,RFKRHRLEFPFNESE,211

# Target: CaSho1
# Assay: as above
# Outline: as §1
row,Binder,SPOT peptide array binding signal intensity
1,RFKRHRLEFPFNESE,939

# Target: CaSla1-D1-D2
# Assay: as above
# Outline: as §1
row,Binder,SPOT peptide array binding signal intensity
1,RFKRHRLEFPFNESE,7

# Target: CaSla1-D3
# Assay: as above
# Outline: as §1
row,Binder,SPOT peptide array binding signal intensity
1,RFKRHRLEFPFNESE,4

# Target: ScAbp1
# Assay: as above
# Outline: as §1
row,Binder,SPOT peptide array binding signal intensity
1,RFKRHRLEFPFNESE,236

# Target: ScBbc1
# Assay: as above
# Outline: as §1
row,Binder,SPOT peptide array binding signal intensity
1,RFKRHRLEFPFNESE,11.5

# Target: ScBem1-D1
# Assay: as above
# Outline: as §1
row,Binder,SPOT peptide array binding signal intensity
1,RFKRHRLEFPFNESE,52

# Target: ScBzz1-D1
# Assay: as above
# Outline: as §1
row,Binder,SPOT peptide array binding signal intensity
1,RFKRHRLEFPFNESE,12

# Target: ScBzz1-D2
# Assay: as above
# Outline: as §1
row,Binder,SPOT peptide array binding signal intensity
1,RFKRHRLEFPFNESE,1

# Target: ScCyk3
# Assay: as above
# Outline: as §1
row,Binder,SPOT peptide array binding signal intensity
1,RFKRHRLEFPFNESE,112

# Target: ScFus1
# Assay: as above
# Outline: as §1
row,Binder,SPOT peptide array binding signal intensity
1,RFKRHRLEFPFNESE,286

# Target: ScHof1
# Assay: as above
# Outline: as §1
row,Binder,SPOT peptide array binding signal intensity
1,RFKRHRLEFPFNESE,5.25

# Target: ScHse1
# Assay: as above
# Outline: as §1
row,Binder,SPOT peptide array binding signal intensity
1,RFKRHRLEFPFNESE,1570

# Target: ScLsb1
# Assay: as above
# Outline: as §1
row,Binder,SPOT peptide array binding signal intensity
1,RFKRHRLEFPFNESE,36.2

# Target: ScLsb2
# Assay: as above
# Outline: as §1
row,Binder,SPOT peptide array binding signal intensity
1,RFKRHRLEFPFNESE,3

# Target: ScLsb3
# Assay: as above
# Outline: as §1
row,Binder,SPOT peptide array binding signal intensity
1,RFKRHRLEFPFNESE,80

# Target: ScLsb4
# Assay: as above
# Outline: as §1
row,Binder,SPOT peptide array binding signal intensity
1,RFKRHRLEFPFNESE,≤ 0

# Target: ScMyo3
# Assay: as above
# Outline: as §1
row,Binder,SPOT peptide array binding signal intensity
1,RFKRHRLEFPFNESE,≤ 0

# Target: ScMyo5
# Assay: as above
# Outline: as §1
row,Binder,SPOT peptide array binding signal intensity
1,RFKRHRLEFPFNESE,3.5

# Target: ScNbp2
# Assay: as above
# Outline: as §1
row,Binder,SPOT peptide array binding signal intensity
1,RFKRHRLEFPFNESE,154

# Target: ScPex13
# Assay: as above
# Outline: as §1
row,Binder,SPOT peptide array binding signal intensity
1,RFKRHRLEFPFNESE,≤ 0

# Target: ScRvs167
# Assay: as above
# Outline: as §1
row,Binder,SPOT peptide array binding signal intensity
1,RFKRHRLEFPFNESE,25.3

# Target: ScSho1
# Assay: as above
# Outline: as §1
row,Binder,SPOT peptide array binding signal intensity
1,RFKRHRLEFPFNESE,756

# Target: ScSla1-D1-D2
# Assay: as above
# Outline: as §1
row,Binder,SPOT peptide array binding signal intensity
1,RFKRHRLEFPFNESE,358

# Target: ScSla1-D3
# Assay: as above
# Outline: as §1
row,Binder,SPOT peptide array binding signal intensity
1,RFKRHRLEFPFNESE,11.8

# Target: SpAbp1-D1
# Assay: as above
# Outline: as §1
row,Binder,SPOT peptide array binding signal intensity
1,RFKRHRLEFPFNESE,419

# Target: SpBbc1
# Assay: as above
# Outline: as §1
row,Binder,SPOT peptide array binding signal intensity
1,RFKRHRLEFPFNESE,2.5

# Target: SpBzz1-D1
# Assay: as above
# Outline: as §1
row,Binder,SPOT peptide array binding signal intensity
1,RFKRHRLEFPFNESE,127

# Target: SpBzz1-D2
# Assay: as above
# Outline: as §1
row,Binder,SPOT peptide array binding signal intensity
1,RFKRHRLEFPFNESE,≤ 0

# Target: SpCyk3
# Assay: as above
# Outline: as §1
row,Binder,SPOT peptide array binding signal intensity
1,RFKRHRLEFPFNESE,≤ 0

# Target: SpHof1
# Assay: as above
# Outline: as §1
row,Binder,SPOT peptide array binding signal intensity
1,RFKRHRLEFPFNESE,68.2

# Target: SpHof1-2
# Assay: as above
# Outline: as §1
row,Binder,SPOT peptide array binding signal intensity
1,RFKRHRLEFPFNESE,12.2

# Target: SpHof1-3
# Assay: as above
# Outline: as §1
row,Binder,SPOT peptide array binding signal intensity
1,RFKRHRLEFPFNESE,348

# Target: SpHse1
# Assay: as above
# Outline: as §1
row,Binder,SPOT peptide array binding signal intensity
1,RFKRHRLEFPFNESE,640

# Target: SpLsb1
# Assay: as above
# Outline: as §1
row,Binder,SPOT peptide array binding signal intensity
1,RFKRHRLEFPFNESE,10.8

# Target: SpLsb4
# Assay: as above
# Outline: as §1
row,Binder,SPOT peptide array binding signal intensity
1,RFKRHRLEFPFNESE,30.5

# Target: SpMyo1
# Assay: as above
# Outline: as §1
row,Binder,SPOT peptide array binding signal intensity
1,RFKRHRLEFPFNESE,0.5

# Target: SpNbp2
# Assay: as above
# Outline: as §1
row,Binder,SPOT peptide array binding signal intensity
1,RFKRHRLEFPFNESE,298

# Target: SpPex13
# Assay: as above
# Outline: as §1
row,Binder,SPOT peptide array binding signal intensity
1,RFKRHRLEFPFNESE,15

# Target: SpRvs167
# Assay: as above
# Outline: as §1
row,Binder,SPOT peptide array binding signal intensity
1,RFKRHRLEFPFNESE,22.5

# Target: SpSla1-D1-D2
# Assay: as above
# Outline: as §1
row,Binder,SPOT peptide array binding signal intensity
1,RFKRHRLEFPFNESE,≤ 0

# Target: SpSla1-D3
# Assay: as above
# Outline: as §1
row,Binder,SPOT peptide array binding signal intensity
1,RFKRHRLEFPFNESE,26
